# IL-1B inflam inh – inhibitors of inflammasome signaling (IL-1 beta secretion); THP-1 LPS/ATP IL-1B secretion, AlphaLISA, 16 h; hits give low values; activity change, % at 57.5 µM; 4.7% of 360,000 active; in the data active means activity change below about -50%; inconclusive means mostly about -30% to -49%
#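 Secreted IL-1B measured by AlphaLISA bead assay after 16 h compound exposure of THP-1 cells; compounds (final up to 57.5 uM) added 1 h before LPS (250 ng/mL) and ATP (1.25 mM) stimulation; lower signal means less secretion.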
# TDP1 cell CPT – DT40-hTDP1 cell growth loss with CPT; chicken DT40 Tdp1-/-;hTDP1 cells + 20 nM CPT, ATP luminescence, 48 h; Potency, µM (series often up to 46.2 µM), for inactives: at the highest dose activity change, negative = growth inhibition, hits mostly inhibitors; 12% of 420,000 active; further: potency means the concentration at half of the fitted maximal effect; nearly all actives have a fitted effect of over 55% in size
#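 Chicken DT40 Tdp1-/- cells complemented with human TDP1, 400 cells/well, exposed to compounds plus 20 nM camptothecin for at least 48 h at 37 C; viability read as ATP content by CellTiter-Glo luminescence.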
# ELG1 repair inh – inhibitors of ELG1-dependent DNA repair in HEK293T cells. Potency, µM (series often up to 46.1 µM), without a hit: top-dose activity change, negative = inhibition, hits mostly inhibitors. 2.3% of 330,000 active. HEK293T ELG1-luciferase reporter, luminescence, 16 h; DNA damage induced by 5-fluorouridine. AID 504467; further: potency means the concentration at half of the fitted maximal effect; nearly all actives have a fitted effect of over 55% in size
#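 In this reporter screen, reduction of luminescence relative to DMSO vehicle indicated activity. Compounds and 5-fluorouridine were added together to 2,000 cells per well, incubated for 16 hr at 37 °C, then developed with ONE-Glo.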
# HT1080NT lethal – kills 2HG-producing HT-1080-NT fibrosarcoma cells | 1.6% of 360,000 active | Potency, µM (top dose mostly 46.1 µM), inactives show at the top dose activity, negative = less viability, usual class: cytotoxic | HT-1080-NT fibrosarcoma viability, CellTiter-Glo ATP luminescence, 48 h;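 further: NT is the 2HG producing partner of a matched IDH1 knockdown line; potency means the concentration at half of the fitted maximal effect; 0% = DMSO-treated cells and -100% = media-only wells without cells; nearly all actives have a fitted effect of over 55% in size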
#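 Viability of the 2HG-overproducing fibrosarcoma line after 48 hours of compound exposure at 37 degrees C was determined by luminescence with CellTiter-Glo, and concentration-effect curves were then fitted and categorized.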
# TDP1 cell noCPT – qHTS for Inhibitors of human tyrosyl-DNA phosphodiesterase 1 (TDP1): qHTS in cells in absence of CPT. DT40 Tdp1-/- hTDP1 cells, no CPT, ATP luminescence, 48 h. Potency, µM (highest dose often 46.2 µM), for inactives: top-dose activity change, negative = growth inhibition, usual class: inhibitors. AID 686978, 2013. 15% of 420,000 active; further: potency means the concentration at half of the fitted maximal effect; nearly all actives have a fitted effect of over 55% in size
#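 DT40 Tdp1-/-;hTDP1 cells, no CPT (DMSO vehicle only), 400 cells/well; compounds pin-transferred; ≥48 hr, 37 °C; CellTiter-Glo 30 min RT dark, luminescence read.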
# HT1080 IDH1KD tx – kills HT-1080 cells with IDH1 knockdown. HT-1080 IDH1 knockdown viability, ATP luminescence, 48 h. Potency, µM (series often up to 46.1 µM), for the others: top-dose activity, negative = toxicity, actives largely listed as cytotoxic. 2% of 360,000 active. AID 686971;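 further: potency means the concentration at half of the fitted maximal effect; 0% = DMSO wells and -100% = cell-free medium wells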
#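 HT-1080-IDH1KD cells (IDH1 knocked down), 750/well in RPMI with 5% FBS, treated with compound 48 h at 37 degrees C. Viability by CellTiter-Glo luminescence, normalised to DMSO and no-cell wells; concentration-response curves classed.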
# * hit, by the source's call; u = inconclusive; x = not tested or not shown; [ ] = remark or other dose. Most compounds without a hit are left out; they make up all but 19% or so of the library. Unless noted, the call rests on the fitted dose curve; in most records, active means well fitted curve in the direction sought with a large enough effect; inconclusive means small, poorly fitted or top-dose-only effect, or another doubt; inactive means no such curve, though single readings can be large; an effect the other way counts as inactive or inconclusive. Unless noted, on the % scale 0 is the no-effect control and ±100 the full control effect.
SMILES,IL-1B inflam inh,TDP1 cell CPT,ELG1 repair inh,HT1080NT lethal,TDP1 cell noCPT,HT1080 IDH1KD tx
CCOC(=O)[C@]12CCCC=C1N(Cc1ccco1)C(=O)[C@H](CC(=O)N1CCCC1)C2,-0.3,-6.0%,x,26.1%,-8.4%,-3.6%
C#CCNC(=O)C[C@@H]1C[C@@]2(C(=O)OCC)CCCC=C2N(CCC2=CCCCC2)C1=O,28.1,13µM*,x,3.8%,14.6µM*,-5.2%
O=C(Nc1ccc(Cl)cc1)N1CCN(c2ccccc2)CC1,-4.2,u,-7.5%,6.4%,u,4.0%
O=C(Nc1ccc(S(=O)(=O)N2CCCC2)cc1)C1CCN(S(=O)(=O)c2ccc(F)cc2)CC1,0.0,u,-26.7%,-15.7%,18.4µM*,-58.9%
COc1ccc(C)cc1NC(=O)NC1CCN(Cc2ccccc2)CC1,-19.6,23.1µM*,-7.3%,-2.1%,u,4.8%
O=C(C1=C[C@H](c2csc3ccccc23)C[C@H](OCc2ccc(CO)cc2)O1)N1CCN(Cc2ccccc2)CC1,u,u,u,-23.5%,u,-25.5%
COc1cc(C=O)cc(OC)c1OS(=O)(=O)c1ccc(NC(C)=O)cc1,28.0,u,-8.8%,4.7%,u,5.4%
CC1(C)CC2(CC(c3ccccc3)c3ccc(O)cc3O2)NC(=S)N1 (stereo unspecified),32.8,u,3.2%,-17.3%,9.2µM*,-20.7%
CCOC(=O)N1CCC(NC(=O)c2ccc3c(c2)N(Cc2cc(C)ccc2C)C(=O)c2ccccc2S3(=O)=O)CC1,x,u,x,x,11.6µM*,x
CC[C@]12c3[nH]c4ccc(OC)cc4c3CCN1C(=O)C(CC(=O)NC/C=C(\C)CCC=C(C)C)C[C@@H]2C(=O)N1CCN(C(=O)c2ccco2)CC1 (stereo partly specified),-53.1*,u,u,-4.5%,u,-16.2%
CCn1cc(C(=O)NCc2ccc(C)cc2)c(=O)c2cc(S(=O)(=O)N3CCCCCC3)ccc21,x,14.6µM*,x,x,20.6µM*,x
CN(CCOc1ccccc1)c1ccc(S(=O)(=O)N2CCCCC2)cn1,-29.2,u,-4.7%,-3.0%,20.6µM*,1.9%
Cc1ccc(NC(=O)C2(C)CCN2Cc2cccc3c2OCO3)cc1O (stereo unspecified),0.0,16.4µM*,x,u,u,u
O=C(NCC(=O)N1CCCCCC1)c1ccc(OC(F)F)cc1,-4.2,2.5%,u,26.7%,-7.3%,0.0%
Cc1ccc(CN2C[C@H](Sc3ccccn3)C[C@H]2C(=O)Nc2ccc3sc(C)nc3c2)s1,x,18.5%[9.04 µM],x,x,-2.6%,x
CCc1nc(Nc2cccc(OC)c2)c2oc3ccccc3c2n1,-10.6,u,u,-1.3%,u,-9.2%
CN1C(=O)c2ccccc2Sc2ccc(NC(=O)c3ccccc3F)cc21,x,18.4µM*,x,x,14.6µM*,x
Nc1nc2c(c(=O)[nH]1)N(C=O)C(CNc1ccc(C(=O)N[C@@H](CCC(=O)O)C(=O)O)cc1)CN2 (stereo partly specified),x,1.8%[21.1 µM],x,x,2.2%[21.1 µM],x
CCCCC(=O)N1CCN(c2nc3ccc(Cl)cc3s2)CC1,-18.9,16.4µM*,u,u,u,u
COc1ccc(-c2cccc(NS(=O)(=O)c3ccc(C)s3)c2)nn1,x,14.6µM*,x,x,16.4µM*,x
CN(C(=O)c1cccc(NC(=O)Cc2cccc(NC(=O)C3CCCN(C(=O)C4CCCC4)C3)c2)c1)C1CCC1 (stereo unspecified),-11.1,16.4µM*,x,-3.5%,u,0.8%
CCCCn1nnnc1C(c1cc2ccccc2o1)N1CCN(c2ccccc2F)CC1 (stereo unspecified),-21.0,u,x,15.6%,u,6.9%
CCOC(=O)c1nnn(C(CC)C(=O)Nc2ccc(F)cc2)c1C(=O)OCC (stereo unspecified),x,-7.6%,x,x,-12.5%,x
COc1ccc(-c2nsc(C(=O)N(c3ccc(F)cc3)C(C(=O)NC3CCCC3)c3ccc(OC)cc3)c2N)cc1 (stereo unspecified),-3.4,16.4µM*,0.8%,u,16.4µM*,-1.8%

# Compound activity deposited in PubChem by National Center for Advancing Translational Sciences (NCATS).
